Data published in PubChem BioAssay.
Results filed as inconclusive are left out. Active and inactive are the calls of the source.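 The calls were made as follows, unless noted: active = differentiation response of at least 50%, scaled between solvent and reference control, from cells with both markers; inactive = the rest.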

Columns and labels:
[1] = rapamycin-like changes in RPL19A-GFP expression – cell-based, S. cerevisiae, multiplex flow cytometry, primary screen (AID 1862; in the data active = percent of DMSO control GFP below about 86%;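 also: lower values mimic rapamycin by blocking the RPL19A rise seen in DMSO cells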); conditions: S. cerevisiae RPL19A-GFP strain, flow cytometry fluorescence, 3 h; at 10 µM; stronger effect = lower value
[2] = TOR pathway GLN3 branch reporter MEP2-GFP changes – S. cerevisiae, multiplex flow cytometry, primary screen (AID 1867;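 active = GFP response, as percent of the DMSO control, above the screen-wide mean plus 3 SD, about 139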;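 also: median GFP channel fluorescence of barcode-gated MEP2-GFP cells measured by flow cytometry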); conditions: S. cerevisiae MEP2-GFP strain, 3 h, at 10 µM, stronger effect = higher value, 100% means same as DMSO wells
[3] = TOR pathway RTG branch CIT2 reporter changes – S. cerevisiae, GFP fusion, multiplex flow cytometry, primary screen (AID 1870;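 active = percent response above a set limit, the screen-wide mean plus 3 SD, cut at about 130% in these data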;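 also: barcoded CIT2-GFP strain pooled with four other GFP strains with rapamycin as positive control; median GFP fluorescence per well over plate mean of DMSO wells so 100% = DMSO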); conditions: S. cerevisiae CIT2-GFP expression, 3 h, at 10 µM, stronger effect = higher value
[4] = TOR pathway LAP4-GFP level changes – S. cerevisiae, multiplex flow cytometry, primary screen (AID 1873;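 active = GFP signal, as percent of the solvent control, above the screen mean plus 3 SD, about 149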); conditions: S. cerevisiae LAP4-GFP expression, 3 h, at 10 µM, stronger effect = higher value
[5] = yeast AGP1-GFP level changes, GLN3 branch – cell-based, multiplex flow cytometry, S. cerevisiae, primary screen (AID 1887;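 active = GFP signal above the screen-wide mean plus 3 SD, that is over about 124.5% of the solvent control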;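 also: AGP1-GFP fusion strain of S. cerevisiae within a five-strain barcoded multiplex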); conditions: 3 h, at 10 µM, stronger effect = higher value
[6] = reduced mouse 2C T cell binding to pMHC/ICAM-1 vesicles – MLPCN validation set, flow cytometry, LFA-1/ICAM-1 modulator project, pilot screen (AID 2523;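 active = response below a set limit, under 55% cells CD8-positive and vesicle-bound, and CD8 cells' 90th-percentile brightness under 279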;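 as to vesicle binding response: mean PE anti-B7-1 fluorescence of CD8+ cells relative to row control; 100% = QL9-loaded vesicles with DMSO vehicle in the same plate row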); conditions: 2C mouse CD8+ T cells, at 7 µM, stronger effect = lower value; double positive events: measured here: CD8+/vesicle+ event percentage
[7] = biological target: Integrin beta-1 (Homo sapiens) + Integrin alpha-4 (Homo sapiens) (UniProt P13612+P05556); test: alpha4beta1 integrin LIBS antibody binding reduction – U937 cells, HUTS-21 mAb, flow cytometry, validation set, VLA-4 allosteric modulator project, pilot screen (AID 2674;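 active = inhibition above 50%, about 3 SD of the validation set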;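 also: antibody binding induced by the VLA-4 ligand LDV present at three times its Kd; 0% = LDV ligand with antibody and no compound and 100% = antibody without LDV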); conditions: HUTS-21 LIBS mAb binding, at 6.7 µM, stronger effect = higher value, binding induced by LDV ligand
Chain of Integrin beta-1 (Homo sapiens) + Integrin alpha-4 (Homo sapiens) (P05556 whole entry, looked up): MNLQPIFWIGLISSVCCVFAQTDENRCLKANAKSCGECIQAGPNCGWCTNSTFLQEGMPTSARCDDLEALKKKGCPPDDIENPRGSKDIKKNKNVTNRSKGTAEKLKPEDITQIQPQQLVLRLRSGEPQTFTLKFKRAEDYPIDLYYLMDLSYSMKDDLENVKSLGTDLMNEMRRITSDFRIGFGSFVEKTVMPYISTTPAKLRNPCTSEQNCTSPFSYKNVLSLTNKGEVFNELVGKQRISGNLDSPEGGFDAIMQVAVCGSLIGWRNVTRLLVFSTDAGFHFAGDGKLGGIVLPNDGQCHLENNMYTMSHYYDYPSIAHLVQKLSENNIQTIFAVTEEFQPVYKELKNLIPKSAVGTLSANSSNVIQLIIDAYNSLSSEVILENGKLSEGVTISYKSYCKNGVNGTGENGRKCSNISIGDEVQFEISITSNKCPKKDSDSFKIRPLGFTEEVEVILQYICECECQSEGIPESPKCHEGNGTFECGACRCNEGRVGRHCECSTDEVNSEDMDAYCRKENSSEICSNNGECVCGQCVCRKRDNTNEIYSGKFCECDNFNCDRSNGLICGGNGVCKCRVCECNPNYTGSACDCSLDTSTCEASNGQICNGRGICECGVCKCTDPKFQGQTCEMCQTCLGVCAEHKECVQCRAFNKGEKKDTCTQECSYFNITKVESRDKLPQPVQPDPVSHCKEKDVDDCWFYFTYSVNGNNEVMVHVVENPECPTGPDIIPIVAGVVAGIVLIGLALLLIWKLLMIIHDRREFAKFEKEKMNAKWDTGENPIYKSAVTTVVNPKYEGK
Chain of Integrin beta-1 (Homo sapiens) + Integrin alpha-4 (Homo sapiens) (P13612 whole entry, looked up): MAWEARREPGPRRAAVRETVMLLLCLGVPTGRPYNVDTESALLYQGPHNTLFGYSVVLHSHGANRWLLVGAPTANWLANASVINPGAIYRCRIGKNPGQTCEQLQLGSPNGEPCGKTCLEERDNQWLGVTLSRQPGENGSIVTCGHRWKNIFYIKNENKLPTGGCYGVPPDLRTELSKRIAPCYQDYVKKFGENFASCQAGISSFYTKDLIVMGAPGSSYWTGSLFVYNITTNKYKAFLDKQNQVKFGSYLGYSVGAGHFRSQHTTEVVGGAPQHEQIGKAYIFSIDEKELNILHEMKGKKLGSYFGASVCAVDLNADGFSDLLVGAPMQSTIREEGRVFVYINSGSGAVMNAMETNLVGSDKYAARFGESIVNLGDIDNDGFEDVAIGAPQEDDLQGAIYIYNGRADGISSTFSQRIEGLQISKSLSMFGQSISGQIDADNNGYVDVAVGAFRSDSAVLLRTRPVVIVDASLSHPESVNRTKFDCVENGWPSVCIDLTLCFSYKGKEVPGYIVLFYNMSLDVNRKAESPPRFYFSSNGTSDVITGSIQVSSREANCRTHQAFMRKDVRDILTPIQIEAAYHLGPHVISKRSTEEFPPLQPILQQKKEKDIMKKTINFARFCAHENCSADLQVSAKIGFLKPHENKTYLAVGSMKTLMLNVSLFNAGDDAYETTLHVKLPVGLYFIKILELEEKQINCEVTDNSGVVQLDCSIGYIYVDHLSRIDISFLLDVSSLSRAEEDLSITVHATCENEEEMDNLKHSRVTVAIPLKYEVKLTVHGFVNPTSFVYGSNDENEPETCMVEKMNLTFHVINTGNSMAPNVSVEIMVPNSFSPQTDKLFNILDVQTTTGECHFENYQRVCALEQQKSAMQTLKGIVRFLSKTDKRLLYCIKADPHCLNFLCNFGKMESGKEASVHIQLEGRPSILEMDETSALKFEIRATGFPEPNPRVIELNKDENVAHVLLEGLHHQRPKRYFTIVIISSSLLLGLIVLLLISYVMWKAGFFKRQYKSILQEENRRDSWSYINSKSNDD

[8] = calorie-restriction mimetic ROS inhibitors, yeast – validation compound set, pilot screen (AID 2706;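 active = superoxide response below 65% of plate, a cut near 3 SD across the whole screen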;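 also: yeast exposed to compound for one week at 30 degrees C before staining; 100% = mean of all compound wells on the same plate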); conditions: S. cerevisiae aging, superoxide DHE fluorescence; at 10 µM; stronger effect = lower value
[9] = biological target: Beta-adrenergic receptor kinase 1 (Homo sapiens) (UniProt P25098); test: GRK2 binders displacing RNA aptamer, biochemical, validation, human GRK2, bead flow cytometry (AID 488806;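 active = aptamer binding inhibition above 30%, about 3 SD of noise from non-fluorescent compounds; inactive = inhibition at or below 30%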); conditions: bead-bound GRK2, FAM-aptamer displacement, at 10 µM, stronger effect = higher value
Chain of Beta-adrenergic receptor kinase 1 (Homo sapiens) (P25098 whole entry, looked up): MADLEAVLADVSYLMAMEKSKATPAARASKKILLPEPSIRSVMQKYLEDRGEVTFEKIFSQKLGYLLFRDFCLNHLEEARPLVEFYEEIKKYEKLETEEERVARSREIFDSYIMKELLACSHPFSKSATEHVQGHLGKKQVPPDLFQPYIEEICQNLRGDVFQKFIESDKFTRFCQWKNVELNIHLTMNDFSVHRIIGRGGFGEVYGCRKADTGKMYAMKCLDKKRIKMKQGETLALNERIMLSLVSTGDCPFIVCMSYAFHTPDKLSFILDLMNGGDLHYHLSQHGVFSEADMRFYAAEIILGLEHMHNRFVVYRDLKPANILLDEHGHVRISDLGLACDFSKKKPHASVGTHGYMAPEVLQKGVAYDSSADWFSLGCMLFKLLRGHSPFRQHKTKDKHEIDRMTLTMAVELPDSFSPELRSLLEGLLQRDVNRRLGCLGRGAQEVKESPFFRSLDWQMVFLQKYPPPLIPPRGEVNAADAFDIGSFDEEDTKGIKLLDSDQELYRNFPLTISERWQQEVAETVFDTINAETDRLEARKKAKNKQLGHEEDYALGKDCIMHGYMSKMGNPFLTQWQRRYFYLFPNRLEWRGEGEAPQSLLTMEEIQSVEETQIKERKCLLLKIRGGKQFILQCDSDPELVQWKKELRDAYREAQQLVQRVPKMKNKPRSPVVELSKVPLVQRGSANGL

[10] = biological target: Beta-2 adrenergic receptor (Homo sapiens) (UniProt P07550); test: agonist-induced loss of surface beta2AR – cell-based, FAP fluorogen, flow cytometry, validation set, pilot screen (AID 504459;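 active = percent response above 42, roughly 3 SD of non-fluorescent test compounds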;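 also: agonist-driven loss of surface beta2AR via internalization measured by FAP dye flow cytometry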); conditions: Am2.2-beta2AR cells, at 10 µM, stronger effect = higher value
Chain of Beta-2 adrenergic receptor (Homo sapiens) (P07550 whole entry, looked up): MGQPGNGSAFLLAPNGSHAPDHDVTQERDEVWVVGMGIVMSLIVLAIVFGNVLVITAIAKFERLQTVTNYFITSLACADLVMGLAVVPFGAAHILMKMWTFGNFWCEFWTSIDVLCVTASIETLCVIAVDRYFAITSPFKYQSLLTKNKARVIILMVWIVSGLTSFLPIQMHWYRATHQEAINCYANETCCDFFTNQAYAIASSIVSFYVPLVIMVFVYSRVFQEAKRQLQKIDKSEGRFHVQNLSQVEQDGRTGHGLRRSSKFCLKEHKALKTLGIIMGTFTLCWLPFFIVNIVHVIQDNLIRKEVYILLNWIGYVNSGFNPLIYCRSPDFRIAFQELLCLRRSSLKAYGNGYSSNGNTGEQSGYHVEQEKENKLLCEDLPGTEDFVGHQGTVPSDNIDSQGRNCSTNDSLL

[11] = biological target: AP-2 complex subunit beta (Homo sapiens) (UniProt P63010); test: beta-arrestin/AP2 interaction blockers – biochemical, validation set, GST-AP2 beads, flow cytometry, pilot screen (AID 504541;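 active = inhibition above 54%, about 3 SD of non-fluorescent compounds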;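 also: AP2 carries R879A mutation and is captured from E. coli lysate; bead-bound FITC arrestin peptide fluorescence measuring arrestin peptide binding to AP2; 0% = DMSO wells and 100% = excess unlabeled arrestin peptide control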); conditions: FITC arrestin peptide, at 10 µM, stronger effect = higher value, AP2 beta2 appendage fragment, R879A mutant
Chain of AP-2 complex subunit beta (Homo sapiens) (P63010 whole entry, looked up, the tested form may be a part, one chain of several): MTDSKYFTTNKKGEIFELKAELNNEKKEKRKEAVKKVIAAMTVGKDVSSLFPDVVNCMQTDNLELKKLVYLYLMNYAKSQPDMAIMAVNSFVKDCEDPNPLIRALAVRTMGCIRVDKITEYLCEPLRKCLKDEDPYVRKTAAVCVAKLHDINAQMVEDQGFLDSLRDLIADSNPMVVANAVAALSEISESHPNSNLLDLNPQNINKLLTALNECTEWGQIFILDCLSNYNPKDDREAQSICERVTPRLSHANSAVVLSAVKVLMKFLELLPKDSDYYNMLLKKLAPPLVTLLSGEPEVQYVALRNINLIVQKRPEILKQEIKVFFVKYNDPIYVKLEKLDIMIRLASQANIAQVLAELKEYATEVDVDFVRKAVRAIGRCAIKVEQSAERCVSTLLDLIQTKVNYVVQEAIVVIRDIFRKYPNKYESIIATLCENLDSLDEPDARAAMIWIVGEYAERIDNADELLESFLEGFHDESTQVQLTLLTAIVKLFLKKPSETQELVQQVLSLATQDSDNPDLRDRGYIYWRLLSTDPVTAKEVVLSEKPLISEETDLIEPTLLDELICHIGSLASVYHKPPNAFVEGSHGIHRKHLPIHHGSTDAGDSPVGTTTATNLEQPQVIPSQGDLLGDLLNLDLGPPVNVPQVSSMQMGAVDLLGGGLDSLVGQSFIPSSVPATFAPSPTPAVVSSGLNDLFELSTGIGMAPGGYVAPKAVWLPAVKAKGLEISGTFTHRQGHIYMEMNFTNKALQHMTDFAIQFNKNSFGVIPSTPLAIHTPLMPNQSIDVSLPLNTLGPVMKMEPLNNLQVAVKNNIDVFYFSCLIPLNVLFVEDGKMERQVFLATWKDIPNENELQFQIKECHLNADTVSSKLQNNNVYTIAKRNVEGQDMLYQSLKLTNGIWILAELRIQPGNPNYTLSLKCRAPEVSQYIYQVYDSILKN

[12] = cytosolic pH regulators acting via V-ATPase – S. cerevisiae, pHLuorin, HTS validation (AID 504600; in the data active = response above about 15%;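 also: plate controls were DMSO for no effect and reference compound for full effect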); conditions: V-ATPase proton transport, at 10 µM, stronger effect = higher value
[13] = system: anti-desmoglein-3 scFv antibody binding to human DSG3; test: blockers of pathogenic pemphigus antibody–desmoglein-3 binding – biochemical, validation compound set, bead-based, flow cytometry, pilot screen (AID 588368;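 active = binding below the plate cutoff, the plate median minus 3 SD, with a reading above zero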;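 also: signal is the median channel fluorescence of bead-bound GFP antibody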); conditions: Protein G beads, DSG3-Fc, scFv-GFP binding, at 10 µM, stronger effect = lower value
[14] = Nile Red efflux blockade in pump-expressing yeast – validation compound set, multiplex, phenotypic, pilot screen (AID 588506;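 active = efflux inhibition above 0.42, the validation set average plus 4 SD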;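 also: Nile Red retained in cells so higher fluorescence means more efflux inhibition; 0 = negative control wells and 1 = enniatin B 25 µM full block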); conditions: S. cerevisiae pump-expressing triplex, Nile Red efflux flow cytometry; at 10 µM; stronger effect = higher value; the pumps come from Candida albicans
[15] = biological target: ATP-binding cassette sub-family B member 6 (Homo sapiens) (UniProt Q9NP58); test: blockers of ABCB6-driven porphyrin uptake – K562-ABCB6 cells, flow cytometry, validation set, pilot screen (AID 588550;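 active = inhibition above the screen-wide mean plus 3 SD, about 51%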;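 also: 0% = DMSO wells and 100% = benzethonium chloride 70 µM positive control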); conditions: K562-ABCB6 porphyrin accumulation, 1 h, at 10 µM, stronger effect = higher value
Chain of ATP-binding cassette sub-family B member 6 (Homo sapiens) (Q9NP58 whole entry, looked up): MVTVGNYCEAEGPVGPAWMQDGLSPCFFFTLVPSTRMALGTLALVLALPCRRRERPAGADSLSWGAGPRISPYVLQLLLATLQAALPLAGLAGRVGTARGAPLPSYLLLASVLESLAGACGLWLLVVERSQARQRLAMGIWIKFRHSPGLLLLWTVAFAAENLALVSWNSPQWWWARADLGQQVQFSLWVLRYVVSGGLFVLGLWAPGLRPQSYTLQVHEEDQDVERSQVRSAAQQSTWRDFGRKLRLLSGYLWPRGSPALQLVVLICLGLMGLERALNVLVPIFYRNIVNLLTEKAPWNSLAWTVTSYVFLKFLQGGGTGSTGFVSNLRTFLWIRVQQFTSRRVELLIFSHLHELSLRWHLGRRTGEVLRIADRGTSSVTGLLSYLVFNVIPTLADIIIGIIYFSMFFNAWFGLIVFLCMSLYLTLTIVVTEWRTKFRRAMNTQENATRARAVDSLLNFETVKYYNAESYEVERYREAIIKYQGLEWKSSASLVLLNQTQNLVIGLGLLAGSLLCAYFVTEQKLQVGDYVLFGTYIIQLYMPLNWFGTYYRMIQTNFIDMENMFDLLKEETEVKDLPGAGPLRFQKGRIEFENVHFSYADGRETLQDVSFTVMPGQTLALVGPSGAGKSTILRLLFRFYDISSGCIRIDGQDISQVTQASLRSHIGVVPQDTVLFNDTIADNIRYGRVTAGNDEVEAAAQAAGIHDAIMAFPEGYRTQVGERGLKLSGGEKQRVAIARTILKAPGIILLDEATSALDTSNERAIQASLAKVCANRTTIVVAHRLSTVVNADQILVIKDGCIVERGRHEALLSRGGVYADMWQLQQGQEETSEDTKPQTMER

[16] = AML differentiation inducers, ER-HoxA9 marrow cells – cell-based, GFP/MAC1 double positive, flow cytometry, validation set, primary screen (AID 588685); conditions: stronger effect = higher value, normalized: vehicle 0, fulvestrant 100;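 also: compound exposure lasts four days before antibody staining and flow analysis; 0% = DMSO wells and 100% = 5 µM fulvestrant positive control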

SMILES	percent of DMSO control GFP [1]	GFP response vs DMSO [2]	percent response of DMSO control [3]	GFP response vs DMSO [4]	GFP response, % of DMSO [5]	double positive events [6] [%]	vesicle binding response [6]	inhibition [7]	superoxide response (% of plate) [8]	aptamer binding inhibition [9]	response [10]	inhibition [11]	response [12]	binding (% of control) [13]	efflux inhibition (fraction of control) [14]	inhibition [15]	differentiation response [16]
C[C@H]1O[C@@H](O[C@H]2[C@@H](O)C[C@H](O[C@H]3[C@@H](O)C[C@H](O[C@H]4CC[C@@]5(C)[C@H](CC[C@@H]6[C@@H]5C[C@@H](O)[C@]5(C)[C@@H](C7=CC(=O)OC7)CC[C@]65O)C4)O[C@@H]3C)O[C@@H]2C)C[C@H](O)[C@@H]1O	100% (inactive)	105% (inactive)	95.5% (inactive)	93.7% (inactive)	93.7% (inactive)	62.7	151% (inactive)	11% (inactive)	90.7% (inactive)	-2% (inactive)	12.4% (inactive)	-11.4% (inactive)	1.64% (inactive)	103% (inactive)	-0.07 (inactive)	-10% (inactive)	5.67% (inactive)
O=S(=O)(CCc1nc2ccccc2[nH]1)c1ccc(Cl)cc1	98.6% (inactive)	106% (inactive)	98.6% (inactive)	124% (inactive)	99.7% (inactive)	60.3	159% (inactive)	-7.25% (inactive)	104% (inactive)	-2% (inactive)	13.4% (inactive)	-4.72% (inactive)	-0.13% (inactive)	103% (inactive)	-0.21 (inactive)	-7% (inactive)	-16.8% (inactive)
Cc1ccccc1C(=O)Oc1ccc(Sc2ccc(O)cc2)cc1	103% (inactive)	99.3% (inactive)	100% (inactive)	113% (inactive)	100% (inactive)	62.4	255% (inactive)	0.58% (inactive)	94.1% (inactive)	0% (inactive)	-4.72% (inactive)	-5.67% (inactive)	1.54% (inactive)	97.6% (inactive)	0.02 (inactive)	-7% (inactive)	-1.71% (inactive)
CSCCC(NC(=O)/C(=C/c1ccc2c(c1)OCO2)NC(=O)c1cccc([N+](=O)[O-])c1)C(=O)O (stereo not given)	93.7% (inactive)	123% (inactive)	101% (inactive)	86.4% (inactive)	91.9% (inactive)	63.7	169% (inactive)	4.52% (inactive)	93.4% (inactive)	4% (inactive)	0.64% (inactive)	-5.32% (inactive)	0.74% (inactive)	105% (inactive)	-0.31 (inactive)	14% (inactive)	-6.55% (inactive)
CN(C)CCOCCOc1ccc(Cl)cc1Br	93.7% (inactive)	119% (inactive)	101% (inactive)	77% (inactive)	90.3% (inactive)	47.1	160% (inactive)	-2.27% (inactive)	97.8% (inactive)	-6% (inactive)	-10% (inactive)	-6.43% (inactive)	1.08% (inactive)	105% (inactive)	0.09 (inactive)	4% (inactive)	13.1% (inactive)
